60 compounds from the supplement of paper PMC13380429 can be followed below.

The test system of test [1] is Vero E6 infected with SARS-CoV-2. As to the kind of experiment: morphology score (similarity to uninfected cells); higher = more like uninfected cells. Conditions: 24 h.
Test [2] shares this test system. Briefly: SARS-CoV-2 infection rate relative to infected DMSO; higher = more infection, active = 60 or less. Conditions: 24 h.

Consider `C[C@]12CCC(=O)C=C1CC[C@@H]1[C@@H]2[C@@H](O)C[C@@]2(C)[C@H]1CC[C@]2(O)C(=O)COP(=O)(O)O` [hydrocortisone-phosphate] (10 µM), for which, in test [1], the morphology score is -0.00553. Also, the SARS-CoV-2 infection rate in test [2] was 98.5% (inactive).
The matching figures for `O=C(OCC(COC(=O)c1cccnc1)(COC(=O)c1cccnc1)COC(=O)c1cccnc1)c1cccnc1` [niceritrol] (0.833333 µM): 0.129 and 96.5% (inactive).
In test [1], `C/C(=N\c1ccccc1N)c1c(C)cc(=O)n(O)c1O` (10 µM) had a morphology score of -0.169. Moreover, in test [2], the SARS-CoV-2 infection rate is 107% (inactive).
Turning to `Cc1c(OCC(F)(F)F)ccnc1C[S+]([O-])c1nc2ccccc2[nH]1` (stereo not given) [lansoprazole] (10 µM), in test [1], the morphology score stood at 0.115. Moreover, the SARS-CoV-2 infection rate in test [2] is 99% (inactive).
The matching figures for `COc1cc2c(cc1OC)CN(C(=O)[C@@H](NCc1ccncc1)C(C)(C)C)CC2` (10 µM): -0.115 and 105% (inactive).
`COc1ccc(C2CC(c3ccccc3)=NN2c2ccc(S(N)(=O)=O)cc2)cc1` (stereo not given) (10 µM) yielded a morphology score in test [1] of 0.152. In addition, the SARS-CoV-2 infection rate in test [2] was 87% (inactive).
Take `CC(C)(O)CC(=O)O` [beta-hydroxy-beta-methylbutyrate] (10 µM): the morphology score in test [1] amounted to 0.0168. For the same compound, the SARS-CoV-2 infection rate in test [2] is 105% (inactive).
The corresponding values for `CCCSc1nc(N[C@@H]2C[C@H]2c2ccc(F)c(F)c2)c2nnn([C@@H]3C[C@H](OCCO)[C@@H](O)[C@H]3O)c2n1` [ticagrelor] (10 µM) are -0.0229 and 104% (inactive).
The matching figures for `CCCCCCNC(=O)Nc1ccc(S(=O)(=O)Nc2ccc(CCNC[C@H](O)COc3ccc(O)cc3)cc2)cc1` (10 µM): -0.167 and 112% (inactive).
The corresponding values for `NS(=O)(=O)c1cc(-c2nnn[nH]2)c(NCc2cccs2)cc1Cl` [azosemide] (10 µM) are 0.286 and 98.5% (inactive).
As to `C[C@H]1C[C@@H]2[C@H]([C@@H](O)C[C@@]3(C)[C@H]2CC[C@]3(O)C(=O)CO)[C@@]2(C)C=CC(=O)C=C12` [methylprednisolone] (10 µM), the morphology score in test [1] is -0.0624. Moreover, the SARS-CoV-2 infection rate in test [2] was 108% (inactive).
In the case of `C[C@]12CC[C@@H]3c4ccc(O)cc4CC[C@H]3[C@@H]1CC[C@@H]2O` [estradiol] (10 µM), the morphology score in test [1] was -0.0909. Moreover, the SARS-CoV-2 infection rate in test [2] was 116% (inactive).
Take `Cc1cc(C)c(CNC(=O)c2cc(-c3ccc(CN4CCOCC4)cc3)cc3c2cnn3C2CCCC2)c(=O)[nH]1` (10 µM): the morphology score in test [1] was -0.13. In addition, in test [2], the SARS-CoV-2 infection rate is 110% (inactive).
In test [1], `CC1=C(/C=C/C(C)=C/C=C/C(C)=C/C=O)C(C)(C)CCC1` [retinaldehyde] (10 µM) gave a morphology score of -0.111. Also, the SARS-CoV-2 infection rate in test [2] was 114% (inactive).
The corresponding values for `Nc1ccccc1S(N)(=O)=O` [2-aminobenzenesulfonamide] (10 µM) are -0.162 and 108% (inactive).
The corresponding values for `O=C1C(Cl)=C(NCCN2CCOCC2)C(=O)c2ncccc21` (0.833333 µM) are 0.143 and 94% (inactive).
The corresponding values for `CCCCCCc1ccc(O)cc1O` [hexylresorcinol] (10 µM) are 0.199 and 88% (inactive).
For `CN(C)CCCN1c2ccccc2Sc2ccccc21` [promazine] (10 µM), the morphology score in test [1] was determined as 0.41. Also, the SARS-CoV-2 infection rate in test [2] is 91.5% (inactive).
The corresponding values for `C[C@@H](CN(C)C)CN1c2ccccc2Sc2ccccc21` (racemic) [alimemazine] (0.833333 µM) are -0.144 and 105% (inactive).
The matching figures for `Cc1ccccc1-c1cc(N2CCN(C)CC2)ncc1N(C)C(=O)C(C)(C)c1cc(C(F)(F)F)cc(C(F)(F)F)c1` [netupitant] (10 µM): 0.112 and 94% (inactive).
The corresponding values for `COc1ccc2cc3[n+](cc2c1OC)CCc1cc2c(cc1-3)OCO2` [berberine] (10 µM) are 0.0605 and 98% (inactive).
`CCN(CC)CCNC(=O)c1cc(S(C)(=O)=O)ccc1OC` [tiapride] (10 µM): the morphology score in test [1] was 0.0888. Besides, the SARS-CoV-2 infection rate in test [2] is 98% (inactive).
The matching figures for `CC(=O)O[C@@H]1C[C@H]2C(C)(C)C(=O)C=C[C@]2(C)[C@H]2CC[C@@]3(C)[C@H](c4ccoc4)OC(=O)[C@H]4O[C@]43[C@@]21C` [gedunin] (10 µM): 0.145 and 106% (inactive).
Consider `CC(C)Oc1ccc2c(=O)c3cc(C(=O)O)ccc3oc2c1` (10 µM), for which the morphology score in test [1] is 0.0971. For the same compound, the SARS-CoV-2 infection rate in test [2] was 100% (inactive).
The matching figures for `N[C@H]1CC[C@H](N[C@@H]2C[C@H]2c2ccccc2)CC1` (10 µM): 0.432 and 79.5% (inactive).
The corresponding values for `CC1=C(/C=C/C(C)=C/C=C/C(C)=C/C(=O)Nc2ccc(O)cc2)C(C)(C)CCC1` [fenretinide] (10 µM) are -0.442 and 116% (inactive).
The corresponding values for `Cc1ccc(S(=O)(=O)n2c(N)nc3ccccc32)cc1` (10 µM) are -0.0202 and 108% (inactive).
The compound `Cc1ccc(F)cc1C(=O)Nc1ccc(C(=O)N2Cc3cccn3Cc3ccccc32)c(Cl)c1` [lixivaptan] (10 µM) gave a morphology score in test [1] of 0.0414. Besides, the SARS-CoV-2 infection rate in test [2] is 111% (inactive).
The matching figures for `CC1=C(/C=C/C(C)=C/C=C/C(C)=C/C(=O)O)C(C)(C)CCC1` [tretinoin] (10 µM): -0.0366 and 104% (inactive).
The matching figures for `C[C@@H]1CN(c2c(F)c(F)c3c(=O)c(C(=O)O)cn(C4CC4)c3c2F)C[C@H](C)N1` [orbifloxacin] (10 µM): 0.149 and 96.5% (inactive).
The compound `OC(CN1CCN(c2cccc(Cl)c2)CC1)C(c1ccccc1)c1ccccc1` (stereo not given) (10 µM) showed a morphology score in test [1] of -0.0067. For the same compound, the SARS-CoV-2 infection rate in test [2] is 96.5% (inactive).
The corresponding values for `CCCCOc1cc(C(=O)NCCN(CC)CC)c2ccccc2n1` [cinchocaine] (10 µM) are 0.435 and 88% (inactive).
The matching figures for `CC1(C)CCC(C)(C)c2c1cc(C(=O)Nc1cc(F)c(C(=O)O)c(F)c1)c(O)c2Cl` (10 µM): -0.137 and 110% (inactive).
Take `COc1ccc(-c2sc(NC(=O)C(C)(C)C)nc2C)cc1S(=O)(=O)Nc1ccc(O)cc1` [PI4KIII-beta-inhibitor-1] (10 µM): the morphology score in test [1] is 0.325. Further, in test [2], the SARS-CoV-2 infection rate was 66% (inactive).
The corresponding values for `Cc1cccc(Nc2cc(Cl)nc(SCC(=O)O)n2)c1C` [pirinixic-acid] (10 µM) are 0.0216 and 108% (inactive).
In test [1], `C[C@@H]1CC[C@@]2(NC1)O[C@H]1C[C@H]3[C@@H]4CC=C5C[C@@H](O[C@@H]6O[C@H](CO)[C@@H](O[C@@H]7O[C@@H](C)[C@H](O)[C@@H](O)[C@H]7O)[C@H](O)[C@H]6O[C@@H]6O[C@@H](C)[C@H](O)[C@@H](O)[C@H]6O)CC[C@]5(C)[C@H]4CC[C@]3(C)[C@H]1[C@@H]2C` [solamargine] (0.833333 µM) had a morphology score of 0.117. The SARS-CoV-2 infection rate in test [2] is 102% (inactive).
The matching figures for `O=C(O)CCCCCCCC(=O)O` [azelaic-acid] (10 µM): 0.0279 and 104% (inactive).
The matching figures for `NC(=O)C[C@H](N)C(=O)O` [L-asparagine] (10 µM): 0.14 and 94% (inactive).
Compound `CC(=O)Nc1ccc(C(=O)O)cc1` [acedoben] (10 µM) displayed a morphology score in test [1] of 0.0304. Moreover, the SARS-CoV-2 infection rate in test [2] is 102% (inactive).
The matching figures for `Cc1ccc2nc(N)[nH]c(=O)c2c1Sc1ccncc1` [nolatrexed] (10 µM): -0.166 and 108% (inactive).
The corresponding values for `CC1=C(C(=O)O)N2C(=O)[C@@H](NC(=O)[C@H](N)c3ccc(O)cc3)[C@H]2SC1` [cefadroxil] (10 µM) are -0.016 and 108% (inactive).
On to `O=C(Oc1ccccc1C(=O)O)c1ccccc1O` [sasapyrine] (10 µM), for which the morphology score in test [1] is 0.0337. In addition, in test [2], the SARS-CoV-2 infection rate is 108% (inactive).
The corresponding values for `O=C(Nc1ccccc1)[C@]12C[C@H]1/C(=N\O)c1ccccc1O2` (10 µM) are 0.246 and 79% (inactive).
The corresponding values for `O=C(c1ccc2nccnc2c1)N1CCCCC1` [ampalex] (10 µM) are -0.0456 and 104% (inactive).
The corresponding values for `O=C(O)C[C@H]1CC[C@H](c2ccc(NC(=O)c3nnc(Nc4ccc(F)c(F)c4)o3)cc2)CC1` (10 µM) are 0.115 and 91% (inactive).
`CCCOC(=O)c1ccc(O)cc1` [propyl 4-hydroxybenzoate] (10 µM) showed a morphology score in test [1] of -0.0462. Moreover, the SARS-CoV-2 infection rate in test [2] was 111% (inactive).
`C[C@H]1COc2c(C3(N)CC3)c(F)cc3c(=O)c(C(=O)O)cn1c23` [pazufloxacin] (10 µM) gave a morphology score in test [1] of 0.202. Moreover, the SARS-CoV-2 infection rate in test [2] is 103% (inactive).
On to `CC(=O)Nc1ccc(OC(C)=O)cc1` [diacetamate] (10 µM), for which the morphology score in test [1] came out at 0.116. Besides, the SARS-CoV-2 infection rate in test [2] is 99.5% (inactive).
The matching figures for `COc1nccc(-c2c(-c3ccc(F)cc3)ncn2C2CCNCC2)n1` (10 µM): -0.0202 and 98.5% (inactive).
The corresponding values for `Cc1ccccc1-n1c(Cn2ncc3c(N)ncnc32)nc2cccc(C)c2c1=O` (10 µM) are 0.373 and 45% (active).
The matching figures for `C[C@@H](NCc1cc(Br)cc2nc(O)c(O)nc12)P(=O)(O)O` (10 µM): 0.0389 and 101% (inactive).
The compound `Cc1nnc(NS(=O)(=O)c2ccc(N)cc2)s1` [sulfamethizole] (10 µM) showed a morphology score in test [1] of 0.0585. The SARS-CoV-2 infection rate in test [2] was 108% (inactive).
With `COc1ccc(CCN(C)CCc2ccc(OC)c(OC)c2)cc1OC` (10 µM), the morphology score in test [1] turned out to be 0.0297. The SARS-CoV-2 infection rate in test [2] was 103% (inactive).
The corresponding values for `COC(=O)/C=C/C(=O)N[C@@H]1CC[C@@]2(O)[C@H]3Cc4ccc(O)c5c4[C@@]2(CCN3CC2CC2)[C@H]1O5` [beta-funaltrexamine] (10 µM) are 0.0225 and 99% (inactive).
The corresponding values for `CC(C)(C)C#Cc1cc(N(C(=O)[C@H]2CC[C@H](C)CC2)[C@H]2CC[C@@H](O)CC2)c(C(=O)O)s1` (10 µM) are -0.117 and 107% (inactive).
Turning to `CCN1CCCC1=O` [1-ethyl-2-pyrrolidone] (10 µM), the morphology score in test [1] turned out to be 0.128. For the same compound, the SARS-CoV-2 infection rate in test [2] is 104% (inactive).
The matching figures for `CC[C@@H](C)N(C)C(=O)c1cc2ccccc2c(-c2ccccc2Cl)n1` (10 µM): -0.122 and 111% (inactive).
In test [1], `COc1ccc(C[C@H]2NC[C@H](O)[C@H]2OC(C)=O)cc1` [anisomycin] (0.833333 µM) showed a morphology score of 0.045. In addition, in test [2], the SARS-CoV-2 infection rate was 102% (inactive).
Take `Cn1c([N+](=O)[O-])cnc1COC(N)=O` [ronidazole] (10 µM): the morphology score in test [1] is -0.00677. The SARS-CoV-2 infection rate in test [2] is 114% (inactive).
The matching figures for `CN1[C@@H]2CC[C@H]1C[C@@H](OC(=O)[C@H](CO)c1ccccc1)C2` [hyoscyamine] (10 µM): 0.139 and 90.5% (inactive).
